Experimental data published in ChEMBL document CHEMBL3988442, “University of Dundee, Small-Polar-MMV Screening Library” (2021).
Hit rate of the full screen: of about 48,000 compounds, about 13,000 (27%) showed an effect of 50% or more. The list shows a part of the results.

What follows are molecules tested on Wolbachia pipientis (assay: Anti-Wolbachia Cell-Based Screen). Conditions: 5 µM.
Assay type: functional
Parameters: scale not given: in the data most compounds retested in dose-response had high values
In the case of COc1ccc(CNCc2ccnc(N3CCCCC3)c2)cc1OC, the “Percent Effect” value is reported as 4.647%. For COc1cc(C2(C(=O)NC3CCC4(CC3)OCCO4)CC2)ccc1C, the “Percent Effect” value was 0.5256%. O=C(O)C(F)(F)F.O=C(c1cccnc1)N1CCCC2(COCCN(c3ccccc3)C2)C1 (centres undefined) was tested, and the “Percent Effect” value was 104.3%. O=C(O)CNC(=O)Cc1csc(-c2cccc(Cl)c2)n1 was tested, and the “Percent Effect” value was 95.07%. For O=S1(=O)[C@@H](c2ccccc2)[C@H](CO)CN1c1ccccc1, the “Percent Effect” value was 106.6%. Cc1noc(C(C)N2CCN(Cc3cccc(C#N)c3)CC2)n1 (centres undefined) was tested, and the “Percent Effect” value was 7.153%. With CN1CCN(CCCNS(=O)(=O)Cc2ccccc2F)CC1 the “Percent Effect” value was -19.52%. For COc1ccc(Br)cc1CN(C)C(C)c1nc(C)no1 (centres undefined), the “Percent Effect” value was 6.293%. With CN(C)C(=O)NC1COC2(CCN(S(=O)(=O)c3ccccc3)CC2)C1 (centres undefined) the “Percent Effect” value was 5.169%. With Cc1cc(C)n(C(=O)c2cn(C)nc2S(=O)(=O)N2CCSCC2)n1 the “Percent Effect” value was -0.316%. In the case of Cc1ccc(C(=O)NCC2COCCO2)c(=O)[nH]1 (centres undefined), the “Percent Effect” value is reported as 4.795%. In the case of Cc1nc(CNC(=O)C(C)(C)c2ccc(F)cc2)no1, the “Percent Effect” value is reported as 7.656%. With Cc1ccc(C(=O)N2CCSCC2)cc1NC(C)C the “Percent Effect” value was -20.08%. For Cc1cc(N2CCCC(N(C)C)C2)n2nc(C)cc2n1 (centres undefined), the “Percent Effect” value was 4.471%. For CCN(CC)C(C(=O)NCc1ccc(N2CCCC2)nc1)C(C)C (centres undefined), the “Percent Effect” value was 0.1706%. For CC1Cc2ccccc2N1Cc1occc1C(=O)NCC(=O)N(C)C (centres undefined), the “Percent Effect” value was -8.438%. In the case of COCCC(=O)N1CCN(CC(C)C)c2nc(C)ccc2C1.O=C(O)C(F)(F)F, the “Percent Effect” value is reported as 6.482%. CN1CC2(CCN(C(=O)c3ccc4c(=O)n(C)cnc4c3)C2)OC1=O (centres undefined) was tested, and the “Percent Effect” value was -9.693%. In the case of CC1=C(C#N)C(=O)NC(=O)/C1=C\c1c(C)nn(-c2ccc(C)cc2)c1O, the “Percent Effect” value is reported as 117.9%. In the case of CN(Cc1ccncc1)C(=O)[C@H]1CSCN1C(=O)OC(C)(C)C, the “Percent Effect” value is reported as 103.4%. In the case of O=C(CO[C@@H]1CC[C@H]2[C@H]1OCCN2c1ncccn1)N1CCCC1.O=C(O)C(F)(F)F, the “Percent Effect” value is reported as -14.02%. COc1cccc(COCC(=O)N2CCCC(n3cccn3)C2)c1 (centres undefined) was tested, and the “Percent Effect” value was 17.54%. O=C(O)C(F)(F)F.c1csc(CN2CCC3(CCOCC3COCC3CC3)CC2)n1 (centres undefined) was tested, and the “Percent Effect” value was 99.84%. In the case of CNC(=O)[C@@]12CCO[C@@H]1CCN(Cc1ccc3c(c1)OCO3)C2.O=C(O)C(F)(F)F, the “Percent Effect” value is reported as 92.17%. CC(C)OC(=O)NCc1ccc(NCc2cnn(C(C)(C)C)c2)cc1 was tested, and the “Percent Effect” value was 104.7%. With O=C(NCCn1cccc1)C1CCCN(C2CCCC2)C1 (centres undefined) the “Percent Effect” value was -8.525%. With Cc1c[nH]c(C2CN(Cc3ccccc3C(=O)O)CCO2)n1 (centres undefined) the “Percent Effect” value was 102.8%. With O=S(=O)(c1ccccc1)N1CCCCC1c1cc[nH]n1 (centres undefined) the “Percent Effect” value was 7.34%. For Cc1ccnc(NC(=O)c2cccc(OCc3nnnn3C)c2)c1, the “Percent Effect” value was 92.28%. COc1ccc(O[C@H]2COCCN(Cc3cccc4c3OCO4)C2)cc1 was tested, and the “Percent Effect” value was -9.045%. With Cc1cc(C(=O)N2C[C@@H]3CCCO[C@@H]3[C@H](N3CCOCC3)C2)c(C)[nH]1 the “Percent Effect” value was 5.404%. In the case of Cc1ccc(C)c(-c2csc(N)c2C#N)c1, the “Percent Effect” value is reported as -0.8217%. With Clc1ccc(CN2CCC3(CC2)CC(c2cccnc2)=NO3)cc1 the “Percent Effect” value was 114.5%. For CCCn1nc(C2CCNCC2)n(Cc2ccccc2)c1=O, the “Percent Effect” value was -22.36%. With O=C(c1cc(Cl)c2c(c1)OCCCO2)N(CC1CCOC1)C1CC1 (centres undefined) the “Percent Effect” value was -3.487%. In the case of COc1ccc(CNC(=O)N2CCc3sccc3C2)cc1O, the “Percent Effect” value is reported as 11.16%. CC(C)Cc1cc(NC(=O)c2ccccc2F)n(C)n1 was tested, and the “Percent Effect” value was 99.33%. For O=C1CCCN1CC1CCCCN1C(=O)Nc1cccnc1 (centres undefined), the “Percent Effect” value was 2.863%. With CC(C)c1nc2n(n1)CC(NCc1cc3ccccc3o1)CC2 (centres undefined) the “Percent Effect” value was -25.06%. In the case of CCC[C@H]1CN(Cc2ccc3c(c2)OCCO3)C[C@@H]1NC(=O)COC, the “Percent Effect” value is reported as -19.75%. With CC(C)n1nc(CNc2ncccn2)c2c1CN(C)CC2.O=C(O)C(F)(F)F.O=C(O)C(F)(F)F.O=C(O)C(F)(F)F the “Percent Effect” value was -10.41%. With CN1CCCc2cc(CNC(=O)c3ccc(-n4cnnc4)cc3)ccc21 the “Percent Effect” value was 119.3%. Cn1ccnc1CNC(=O)Nc1ccc(OC2CCC2)c(F)c1 was tested, and the “Percent Effect” value was 1.11%. For Cc1ccc(F)c(C(=O)NC2CCC(N3C(=O)CCC3=O)CC2)c1 (centres undefined), the “Percent Effect” value was -6.109%. For CSc1sc(NC(=O)Cc2c(C)nc(C)[nH]c2=O)nc1C, the “Percent Effect” value was -3.918%. For Cl.Cl.Cl.O[C@@H]1C[C@@](CNCc2ccccn2)(COc2cccnc2)C[C@@H]1O, the “Percent Effect” value was -17.47%. CCn1cc(Cn2cc(Cl)c(N)n2)c(C)n1 was tested, and the “Percent Effect” value was 11.61%. With N#Cc1ccsc1NC(=O)CN1CCn2c(nnc2C2CC2)C1 the “Percent Effect” value was 118.5%. For CC(Cc1ccco1)NC(=O)Nc1ccc(S(C)(=O)=O)nc1 (centres undefined), the “Percent Effect” value was -6.327%. COc1ccc(C(=O)N2C[C@@H](C(=O)O)[C@H](c3cccc(F)c3)C2)c(O)c1 was tested, and the “Percent Effect” value was -6.268%. In the case of CCn1cnnc1CN(C)Cc1c[nH]nc1-c1ccc(F)cc1, the “Percent Effect” value is reported as 6.499%. Cc1cccc(Cn2nc(C3CCNCC3)n(-c3ccccc3)c2=O)c1 was tested, and the “Percent Effect” value was 2.339%. With Cc1nc(CN(C)C(=O)CN(C)C)nc2c1CCC(=O)N2CCC(C)C the “Percent Effect” value was 66.01%. With CN(C)C(C(=O)NCC1(O)CCCCC1)c1c(F)cccc1F (centres undefined) the “Percent Effect” value was -3.857%. O=C(O)[C@@H]1CN(C(=O)c2ccc(Cl)cc2)C[C@H]1c1cccc(F)c1 was tested, and the “Percent Effect” value was 111.8%. Cn1ccnc1CN1C(=O)CO[C@H]2CN(CCCc3ccccc3)C[C@H]21 was tested, and the “Percent Effect” value was -23.58%. With Cc1nccn1C1CCCN(C(=O)c2ccc(N3CCCC3)nn2)C1 (centres undefined) the “Percent Effect” value was -4.751%. For COC[C@@]12CCC[C@@H]1CN(C(=O)Cc1ccco1)C2, the “Percent Effect” value was -55.3%. For CC[C@@]1(O)CCN(CCCOc2ccc(C(N)=O)cc2)C[C@H]1O, the “Percent Effect” value was 95.4%. In the case of Cc1ccc(C(=O)O)cc1-c1cccc(C(C)N(C)C)c1 (centres undefined), the “Percent Effect” value is reported as -7.98%. With CNC(=O)[C@@H]1C[C@H](n2cc(-c3ccc(Cl)cc3)nn2)CN1 the “Percent Effect” value was 104.7%. In the case of Cc1cc(NCc2cc3n(n2)CCCN(S(C)(=O)=O)C3)ncn1, the “Percent Effect” value is reported as -6.593%. With CCn1c(C)cc(C(=O)NCc2cccc(S(=O)(=O)NC)c2)c1C the “Percent Effect” value was -0.4884%. With CN(C)CC1(O)CCN(S(=O)(=O)c2cccc(F)c2)C1 (centres undefined) the “Percent Effect” value was 142.4%. In the case of OCCC1CN(c2nc(-c3cccnc3)nc3c2CCNCC3)CCO1 (centres undefined), the “Percent Effect” value is reported as -11.64%. COCCc1noc(-c2cn(Cc3ccccc3C)nn2)n1 was tested, and the “Percent Effect” value was -12.89%. With Cc1ccc(-c2noc(C(C)(C)NS(C)(=O)=O)n2)cc1F the “Percent Effect” value was 124.7%. With COc1ccc(F)cc1S(=O)(=O)N1CCN(CCn2ccnc2)CC1 the “Percent Effect” value was 123.5%. With Cc1nc(CN[C@H]2CCCN(C(=O)OC(C)(C)C)C2)cs1 the “Percent Effect” value was 1.8%. With O=S(=O)(C1CC1)N1CCn2c(Cn3cccn3)cnc2C1 the “Percent Effect” value was 7.108%. For Cc1nnc2sc(-c3cc(C(C)C)n[nH]3)nn12, the “Percent Effect” value was -19.82%. C1CCC(CNC2CCSCC2)(N2CCOCC2)CC1 was tested, and the “Percent Effect” value was -18.78%. With CN1CCC(NC(=O)c2cc(Cl)cc(Br)c2O)C1=O (centres undefined) the “Percent Effect” value was 99.64%. For O=C(c1ccncc1)N1CCCC1C1CCN(Cc2ccccc2)CC1 (centres undefined), the “Percent Effect” value was -37.72%. With NC(=O)Cn1c(SCc2noc(-c3ccsc3)n2)nnc1C1CC1 the “Percent Effect” value was 7.901%. CCOCc1nc(-c2ccc(F)cc2Cl)n(C)n1 was tested, and the “Percent Effect” value was 104.7%. For Cc1ccc(F)c(OC2CCCN(c3cnn(C)c3)C2=O)c1 (centres undefined), the “Percent Effect” value was -6.274%. For c1cnc2[nH]c(C3CCNCC3)c(CN3CCOCC3)c2c1, the “Percent Effect” value was 102.1%. Cc1ncsc1CN1C[C@@H]2COC[C@]2(C(=O)NCc2ccccn2)C1.O=C(O)C(F)(F)F.O=C(O)C(F)(F)F was tested, and the “Percent Effect” value was -14.61%. Cn1ccc(CNC(=O)N2CCCC3(C2)OCCO3)c1 was tested, and the “Percent Effect” value was -4.368%. With Cn1cnc(S(=O)(=O)NCCCN2CCCCCC2)c1Cl the “Percent Effect” value was 0.4653%. With CCc1nc(C)c(CN2CCCC(c3nn(C)c(=O)n3CC)C2)[nH]1 (centres undefined) the “Percent Effect” value was 1.561%. For Cc1nn(C)cc1CN1CCN(CC2(c3ccccc3)CC2)CC1, the “Percent Effect” value was 110.9%. Cc1nc(C)n(CC2CN(CCc3ccncc3)CCO2)n1 (centres undefined) was tested, and the “Percent Effect” value was -6.873%. With CC(=O)N1CCC(Cc2nccnc2-c2c(C)n[nH]c2C)C1 (centres undefined) the “Percent Effect” value was 110.3%. For CN(CCC#N)C(=O)Cc1csc(-c2ncccn2)n1, the “Percent Effect” value was 2.424%. In the case of CCS(=O)(=O)Nc1ccc2[nH]c(C3CCC3)nc2c1, the “Percent Effect” value is reported as 5.664%. COc1cc(C)nc(N2CCN(C(=O)CCc3nccs3)CC2)n1 was tested, and the “Percent Effect” value was -2.127%. With CO[C@H]1C[C@@H](O)C12CCN(C(=O)CCCOc1ccccc1)CC2 the “Percent Effect” value was 97.53%. CCNC(=O)CN(CC)C(=O)Cc1csc(C(C)C)n1 was tested, and the “Percent Effect” value was 11.15%. CC(=O)Nc1ccc([C@@H](O)[C@H]2COCC(=O)N2CC(C)C)cc1 was tested, and the “Percent Effect” value was -7.535%. In the case of CN(CC1CC1)c1ccc2ccc(C(=O)NC3CCCCC3)cn12, the “Percent Effect” value is reported as 118%. With CCc1noc(CN2CCCC2c2noc(C3CC3)n2)n1 (centres undefined) the “Percent Effect” value was 2.482%. Cc1noc(CCNC(=O)c2ccc(Br)c(S(=O)(=O)N(C)C)c2)n1 was tested, and the “Percent Effect” value was 13.21%. With CNC(=O)[C@H]1CC[C@@H]2[C@@H](CCN2CCOCc2ccccc2)O1.O=C(O)C(F)(F)F the “Percent Effect” value was 2.484%. In the case of Cn1ncc2c1CN(Cc1cccnc1)CC2COCC1CC1.O=C(O)C(F)(F)F.O=C(O)C(F)(F)F.O=C(O)C(F)(F)F (centres undefined), the “Percent Effect” value is reported as 2.893%. In the case of CC(C)(C)NC(=O)CN1CCCN(Cc2ccc(C#N)cc2)CC1, the “Percent Effect” value is reported as 13.98%. C[S+]([O-])c1nncn1CC(=O)c1cccc(C(F)(F)F)c1 (centres undefined) was tested, and the “Percent Effect” value was -15.18%. O=C(c1coc(-c2ccccc2)n1)N1CCCCC1 was tested, and the “Percent Effect” value was -26.2%. In the case of O[C@H]1[C@H](n2cc(-c3cccnc3)nn2)c2ccccc2C12CCNCC2, the “Percent Effect” value is reported as 12.4%. CCc1nc(CC(=O)Nc2cnn(CC3CCCO3)c2)cs1 (centres undefined) was tested, and the “Percent Effect” value was -8.649%. For CCC(SC)C(=O)N1CCC(n2cccn2)CC1 (centres undefined), the “Percent Effect” value was -7.031%. In the case of CC(C)C1CN(C(=O)c2nccnc2N)CCS1 (centres undefined), the “Percent Effect” value is reported as -3.274%. With COCc1nnc(-c2cccc(C(=O)OC(C)C)c2)o1 the “Percent Effect” value was -21.92%.
